Measured values reported in PubChem BioAssay.
Unmarked numbers belong to inactive results.

assay: A549 lung cancer cell viability effects, profiling panel, resazurin fluorescence, 24 h, PK04 Diversity Set (AID 1171); conditions: higher = more signal, called active from +8 up or from −8 down; also: test concentration not given here

Structure (SMILES)	z-score
COc1cc2c(cc1O)C(C1CC1)N(C)CC2 (stereo not given)	-0.348
CCCCN1CC=CC23O[C@@H]4/C=C\CCCOC(=O)C4[C@H]2C(=O)N(CCO)[C@@H]3C1=O (stereo not given in full)	-0.688
COCCCNC(=O)[C@@]1(CCC(=O)OC(C)(C)C)N=C(c2ccc(OCCCO)cc2)O[C@H]1c1ccccc1N=[N+]=[N-]	1.38
CS(=O)(=O)CCOC(=O)C1=CC(c2ccc(CO)cc2)=CC(C2CC2)N(Cc2sc3ccccc3c2Cl)C=C1C(=O)OCCS(C)(=O)=O (stereo not given)	-1.05
COCCOC(=O)N1C(=O)[C@@]2(c3ccccc31)[C@H](C(=O)NC[C@H](O)c1ccccc1)[C@H]1C(=O)O[C@H](c3ccccc3)[C@H](c3ccccc3)N1[C@@H]2c1ccc(O)cc1	0.0737
CN(C)C(=O)[C@]1(Cc2ccccc2CN=[N+]=[N-])N=C(c2ccc(OCCCO)cc2)O[C@@H]1c1ccccc1	0.721
COc1cc(OC)c(C(O)C2C=CC3C(=O)N(Cc4ccccc4)C(=O)C3N2n2cnnc2)cc1Br (stereo not given)	-0.963
C=C[C@H](C)[C@H](OC(=O)Nc1ccc(SC)cc1)c1ccc(OCCO)cc1	-1.48
CCOC(=O)C1=C[C@@H](C(C)C)N(S(=O)(=O)c2ccc(C)cc2)[C@H]1c1ccc(C(F)(F)F)cc1	0.793
CCOC(=O)C[C@H]1[C@H](OC(=O)c2ccc(-c3ccccc3)cc2)[C@@H](NC(=O)CC(C)C)c2cc(OCCCO)ccc2N1C(=O)c1ccc2ccccc2n1	0.713
